Compound activity: PubChem BioAssay, National Center for Advancing Translational Sciences (NCATS)
Shown are actives, neighbours in structure and some others; about 19% of the full set was active somewhere.
DT40 TDP1 CPT: DT40-hTDP1 cell growth loss with CPT; Potency, µM (top dose mostly 46.2 µM), most hits filed as inhibitors; 420,000 compounds, 12% hits; chicken DT40 Tdp1-/-;hTDP1 cells + 20 nM CPT, ATP luminescence, 48 h; AID 686979; also: nearly all actives have a fitted effect of over 55% in size
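Chicken DT40 Tdp1-/- cells complemented with human TDP1, 400 cells/well, exposed to compounds plus 20 nM camptothecin for at least 48 h at 37 C; viability read as ATP content by CellTiter-Glo luminescence.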
TGFb SMAD3 inh: blocks TGF-b signaling; 410,000 compounds, 1.2% hits; HepG2 CAGA-GFP TGF-b/SMAD3 reporter, GFP fluorescence, 18 h; TGF-beta stimulated, 500 pg/mL final; Potency, µM (top dose mostly 46.1 µM), most hits filed as inhibitors; AID 588855; also: nearly all actives have a fitted effect of over 65% in size
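Inhibition was scored as loss of TGF-beta-induced (500 pg/mL final, 18 hours, 37 degrees C) GFP in HEPG2 cells carrying a CAGA-GFP reporter, in DMEM with 1% FBS. Well GFP was summed per cell; Activity was normalised to unstimulated and stimulated DMSO wells, then concentration-response fitting.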
DT40 TDP1 no CPT: qHTS for Inhibitors of human tyrosyl-DNA phosphodiesterase 1 (TDP1): qHTS in cells in absence of CPT. DT40 Tdp1-/- hTDP1 cells, no CPT, ATP luminescence, 48 h. Potency, µM (top dose mostly 46.2 µM), usual class: inhibitors. 420,000 compounds, 15% hits; also: nearly all actives have a fitted effect of over 55% in size
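Chicken DT40 Tdp1-/- cells stably complemented with human TDP1 were seeded at 400 cells/well with DMSO in place of 20 nM camptothecin. After compound pinning, cells grew at least 48 hr at 37 °C; viability read by CellTiter-Glo luminescence.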
IL-1B inflam inh: inflammasome signaling inhibition, IL-1 beta readout. THP-1 LPS/ATP IL-1B secretion, AlphaLISA, 16 h; active compounds read low. activity change, % at 57.5 µM. 360,000 compounds, 4.7% hits. AID 743279; in the data active = activity change below about -50%; inconclusive = mostly about -30% to -49%
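THP-1 cells pretreated 1 hr with compounds (up to 57.5 uM final), then stimulated with LPS (250 ng/mL final) plus ATP (1.25 mM final); secreted IL-1B measured by AlphaLISA after 16 hr, decreased signal indicating inhibition.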
HepG2 viability: kills HepG2 cells in TGF-b inhibitor counter-screen; 410,000 compounds, 0.76% hits; HepG2 CAGA-GFP viability, ATP luminescence, 18 h; Potency, µM (doses to about 46.1 µM), actives largely listed as cytotoxic
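HepG2 CAGA-GFP cells (1000/well, DMEM with 1% FBS) received compound, then TGF-beta at 500 pg/mL final, and were incubated 18 hours at 37 degrees C. Viability was read by CellTiter-Glo luminescence. Media-only wells were set as complete cell-killing and DMSO as no toxicity.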
ASM inhibitor: human S-ASM enzyme inhibition | P17405 | placental ASM, HMU-PC fluorogenic substrate, 60 min | Potency, µM (doses to about 57.5 µM), most hits filed as inhibitors | 340,000 compounds, 0.006% hits | AID 504937
Target sequence (P17405 47-631 limits assumed): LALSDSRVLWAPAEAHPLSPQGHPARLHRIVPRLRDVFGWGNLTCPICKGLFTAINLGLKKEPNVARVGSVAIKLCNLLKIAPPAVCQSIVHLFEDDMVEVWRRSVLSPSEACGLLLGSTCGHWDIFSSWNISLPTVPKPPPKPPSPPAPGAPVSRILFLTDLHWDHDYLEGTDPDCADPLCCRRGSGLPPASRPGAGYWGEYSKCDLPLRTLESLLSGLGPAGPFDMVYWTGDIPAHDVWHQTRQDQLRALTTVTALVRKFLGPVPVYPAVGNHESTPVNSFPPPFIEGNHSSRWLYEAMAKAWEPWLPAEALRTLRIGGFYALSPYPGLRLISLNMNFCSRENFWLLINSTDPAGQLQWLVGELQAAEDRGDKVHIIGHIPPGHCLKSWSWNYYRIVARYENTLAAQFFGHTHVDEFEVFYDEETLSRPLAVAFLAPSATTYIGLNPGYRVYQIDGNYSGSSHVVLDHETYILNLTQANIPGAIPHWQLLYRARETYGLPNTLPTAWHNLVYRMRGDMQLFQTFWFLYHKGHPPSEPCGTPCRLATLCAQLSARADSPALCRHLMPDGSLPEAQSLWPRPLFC
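Fluorescence read-out (Ex 386 nm, Em 447 nm) after stopping the reaction at pH 10. Enzyme: ASM from human placenta; substrate HMU-PC0, 9 uM final; 60 min, 37 °C. Compound preincubation 10 min, ambient temperature.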
Numbers stand for hits; n = inactive; u = inconclusive; x = not tested or not shown. Unless noted, calls follow the shape of the dose curve; as a rule, active = well fitted curve in the direction sought with a large enough effect; inconclusive = small, poorly fitted or top-dose-only effect, or another doubt; inactive = no such curve, though single readings can be large; an effect the other way counts as inactive or inconclusive.

SMILES	DT40 TDP1 CPT	TGFb SMAD3 inh	DT40 TDP1 no CPT	IL-1B inflam inh	HepG2 viability	ASM inhibitor
Cc1c2cnn(CC(=O)N3CCN(c4ccc(F)cc4)CC3)c(=O)c2c(C)n1Cc1ccc(F)cc1	23.1µM	u	7.31µM	x	n	x
COc1ccc(OCCn2cc(C=O)c3ccccc32)cc1	u	7.9µM	u	n	n	n
O=C1CC(Cc2ccccc2)C(=O)N1c1ccccn1 (centres undefined)	n	n	n	n	n	n
O=C1[C@H]2[C@@H](c3ccc(F)cc3)N3C(=O)N(c4cccc(Br)c4)C(=O)[C@@]3(Cc3ccccc3)[C@H]2C(=O)N1C1CCCCC1	n	n	n	n	n	n
Nc1[nH]c(C(=O)c2ccccc2)c(-c2ccc(Cl)c(F)c2)c1C(=O)NCCc1c[nH]c2ccccc12	u	x	u	n	x	x
O=C(CSc1nccn1-c1ccc(F)cc1)Nc1ccc(OC(F)(F)F)cc1	u	n	u	x	n	x
COc1cc2c(cc1OC)C(=O)CCC2	14.6µM	u	16.4µM	n	n	n
COc1ccc(CCCC(=O)N/N=C/c2cccc(OC)c2O)cc1C	1.8µM	u	1.6µM	n	n	n
CCOC(=O)N1CCC(NC(=O)CSCc2nc(-c3ccc(OCC)cc3)oc2C)CC1	u	n	u	n	n	n
COc1ccccc1NC(=O)c1c(Nc2ccccc2C)sc(C(=O)Nc2cccc(Cl)c2)c1N	20.6µM	n	u	u	n	n
C#CCOc1ccc2c(C)cc(=O)oc2c1	n	n	u	n	n	n
CC(C)CC(COCc1ccc([N+](=O)[O-])cc1)N1CCN(C(=O)c2ccc(C(F)(F)F)cc2)CCC1=O (centres undefined)	18µM	u	u	u	n	n
CC[C@@H](C)C(NC(=O)OC(C)(C)C)c1cn([C@@H](Cc2cc3ccccc3[nH]2)C(=O)N2CCN(C(=O)OC(C)(C)C)CC2)nn1 (some centres undefined)	23µM	u	23µM	u	n	n
COc1ccc(CCNC(=O)CCc2c(C)nc3c(c(C)nn3-c3ccccc3)c2C)c(OC)c1	23.1µM	n	16.4µM	x	n	x
Cc1ccccc1C(=O)Nc1ccccc1OCc1cc(=O)n2ccccc2n1	u	n	u	x	n	x
Cc1ccc(C)c(Cc2c(C)nc(C)[nH]c2=O)c1	n	n	n	n	n	n
O=C(c1ccco1)N1CCN(C(=S)Nc2ccc(F)c(Cl)c2)CC1	n	n	n	n	n	n
O=S(=O)(c1ccc2c(c1)CCN2)N1CCOCC1	n	n	n	n	n	n
CCN(Cc1ccccc1)S(=O)(=O)c1ccc2c(c1)CC(C)N2C(=O)C1CCC1 (centres undefined)	u	n	18µM	x	n	x
COc1ccc(C2=NOC(C(=O)NCc3ccc(F)cc3)C2)cc1OC (centres undefined)	5.8µM	u	5.8µM	n	n	n
COC(=O)c1c(NC(=O)CC2SC(N)=NC2=O)sc2c1CCC(C(C)(C)C)C2 (centres undefined)	u	u	u	-53	n	n
COc1ccc(CNCCC(c2ccc(F)cc2)c2ccc(OC)cc2)cc1 (centres undefined)	12µM	u	10µM	x	n	n
Cc1cccc(NC(=O)COc2ccc3oc4c(c3c2)CCCC4)c1	16.4µM	n	18.4µM	x	n	x
Cc1cc2nc(/C=C/c3nc4cc(C)c(C)cc4[nH]3)[nH]c2cc1C	n	n	n	n	n	n
Nc1nc(Nc2ccccc2F)sc1C(=O)c1ccccc1	12µM	u	u	n	n	n
SMILES	DT40 TDP1 CPT	TGFb SMAD3 inh	DT40 TDP1 no CPT	IL-1B inflam inh	HepG2 viability	ASM inhibitor
CCC(=O)N(CCc1ccc(OC)c(OC)c1)Cc1cc2ccc(C)cc2n2nnnc12	n	n	n	n	n	n
COc1ccc(C=CC(=O)c2ccc(OC)c(OC)c2O)cc1OC	u	n	u	u	n	n
COc1ccc(CNS(=O)(=O)c2ccc3c(c2)NC(=O)C(C)S3)cc1 (centres undefined)	u	n	u	n	n	n
CC(=O)n1nc2nc(C)cc(C)c2c1N	n	n	n	n	n	n
Oc1ccc(N=Nc2ccc(Br)cc2)c(O)c1	26µM	u	23µM	n	n	n
COc1ccc(CCn2c(C(C)C)nc3oc4ccccc4c(=O)c3c2=O)cc1	u	n	29.1µM	n	n	n
COc1cc(Cl)c(C)cc1NC(=O)c1ccccc1NC(=O)CN1CCN(C(C)=O)CC1	n	n	u	n	n	x
Cc1c(O)c2c3c(cccc3c1O)C(=O)N(c1ccccc1)C2=O	u	u	u	n	n	n
CCOc1ccc(C(=O)Nc2cccc(NC(=O)c3cccs3)c2)cc1[N+](=O)[O-]	u	n	18µM	n	n	n
CCCCCN(C(=O)CCC(=O)OCC(=O)N(C)Cc1ccccc1C)c1c(N)n(CCCC)c(=O)[nH]c1=O	n	n	n	n	n	n
CC(=O)C1=C(O)C(=O)N(c2ccccn2)C1c1ccccc1[N+](=O)[O-] (centres undefined)	u	n	16µM	n	n	n
COCc1ccc([C@@H]2C[C@H]3CN(Cc4cccc(Cl)c4)C(=O)[C@]34CCCN24)o1	u	n	u	n	n	n
CC(=O)Nc1cc(NC(C)=O)cc(C(=O)OCC(=O)N(c2ccccc2)C2CCS(=O)(=O)C2)c1 (centres undefined)	n	n	n	n	n	n
O=C(NCCc1ccccc1)c1ccc2c(c1)N(Cc1ccc(Cl)cc1)C(=O)c1ccccc1S2(=O)=O	15µM	n	23µM	x	n	x
CSc1nnc(CNS(=O)(=O)c2ccc(F)cc2F)n1-c1ccccc1C	u	x	n	x	x	x
O=C(Nc1cccc([N+](=O)[O-])c1)NN1CCCCCC1	u	u	18µM	u	n	n
COc1ccc(-c2cccc(-c3cc(=O)oc4cc(OC)c(OC)c(OC)c34)c2)cc1	u	n	u	n	n	n
CN(CCCNC(=O)CSc1cc(=O)n(C)c2ccc(Cl)cc12)Cc1ccccc1	u	n	u	-54	n	n
CCC(=O)N(CCC(c1ccco1)c1ccccc1OC)Cc1cccs1 (centres undefined)	u	n	u	u	n	n
CC(C)C[C@@H]1O[C@H](CCc2ccccc2)Cc2[nH]c(=S)[nH]c(=O)c21	u	x	u	n	x	x
COc1ccc(CNc2ccc(Cl)cc2)cc1Cn1ccnc1	u	n	16.4µM	-70.8	n	n
c1ccc(Sc2cccc3ccccc23)c(CNC2=NCCN2)c1	13µM	n	12µM	u	n	n
CCOc1ccc(S(=O)(=O)N2CCCCC2)cc1NC(=O)c1ccccc1	n	n	u	n	n	n
O=C(Nc1cc2c3c(c1)CC(=O)N3CCC2)C1CC1	n	n	n	n	n	n
